This passage reports growth results from PubChem BioAssay (NCI).

Holding throughout (assay): NCI-60 one-dose screen, 48 h (100 = growth as untreated, 0 = no growth, -100 = all killed)
Holding throughout (conditions): 10 µM unless noted

The subject of experiment [1] is RPMI-8226 leukemia.
The subject of experiment [2] is OVCAR-8 ovarian.
Experiment [3] has as its system OVCAR-5 ovarian.
Experiment [4] concerns SK-OV-3 ovarian.
Experiment [5] concerns IGROV1 ovarian.
The test system of experiment [6] is OVCAR-3 ovarian.
Experiment [7] concerns HS 578T breast.
Experiment [8] relates to NCI/ADR-RES ovarian.
Experiment [9] deals with T-47D breast.
Experiment [10] relates to BT-549 breast.
In experiment [11] the test system is MDA-MB-435 melanoma.
For experiment [12], the system named is SW-620 colon.
Experiment [13] concerns MCF7 breast.
Experiment [14] concerns HCT-116 colon.
Experiment [15] concerns HCC-2998 colon.
For experiment [16], the system named is KM12 colon.
Experiment [17] relates to SR leukemia.
Experiment [18] deals with OVCAR-4 ovarian.

About 83,000 compounds went through this panel and 20% of them were active in at least one assay; those are over-represented in the sample as a whole.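 Each cell line was grown in a 96-well plate and treated with one concentration of compound for 48 hours. Values below 10 were considered active.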 Unmarked numbers belong to inactive results. Calls of active or inactive are those of the source.

Take `Fc1ccc2[nH]cc(-c3nc(-c4c[nH]c5ncccc45)cs3)c2c1`: the growth in experiment [1] is 31.5%; in experiment [2], 36.6%; in experiment [3], 86.1%; in experiment [4], 58.9%; in experiment [5], 32.5%; in [6], 44.5%. For the same molecule, the growth is 31.4% in experiment [7]; 27.1% in [8]; 47.3% in [9]; 20.6% in [10]; 62.1% in [11]; 47.2% in experiment [12]. Moreover, the growth is 30.3% in experiment [13], 26.2% in experiment [14], 84.4% in [15] and 38.9% in [16].
For the molecule `CC(c1ccccc1)N1C(=O)C(C2SC(=S)N(C(C)c3ccccc3)C2=O)SC1=S` (stereo unspecified), the growth is 41.4% in experiment [17]; 96.6% in experiment [2]; 98.8% in experiment [3]; 97.2% in experiment [18]; 106% in [4]; 76.5% in [5]. The growth in experiment [6] is 76.8%; in experiment [7] it was 96%; in [8], 97.9%; in [9] it was 73.2%; in experiment [10], 89.5%; in experiment [11] it was 57.2%. Further, the growth in experiment [12] is 54.7%; in [13] it was 25.8%; in [14], 57%; in [15], 107%; in [16], 67.9%.
With `O=C(/C=C/c1ccc2ccccc2c1)Nc1ncc(Cc2ccccc2)s1`, the growth is 16.9% in [17]; 59.8% in [2]; 49.5% in experiment [3]; -37.5% (active) in experiment [18]; 87.8% in experiment [4]; 10% in [6]. Also, the growth in experiment [7] was 29.2%; in experiment [8], 32.3%; in [9], 25.7%; in experiment [10] it was 72.5%; in experiment [11] it was 66.1%; in [12], 42.6%. The growth was 50.3% in experiment [13], 21% in [14], 92% in experiment [15] and 64.4% in experiment [16].
Take `COc1ccc(C2(Cl)c3ccccc3N(c3ccccc3)c3ccccc32)cc1`: the growth in [17] is 3.25% (active); in experiment [2] it was 6.73% (active); in experiment [3] it was 17%; in [18] it was 3.18% (active); in [4] it was -11.1% (active); in experiment [5], 17.5%. Also, the growth in [6] is -43.9% (active); in experiment [7], -12.9% (active); in experiment [8] it was 21.4%; in experiment [9], 5.67% (active); in experiment [10] it was 11.3%; in [11] it was -60.9% (active). The growth in experiment [12] was 0.491% (active); in experiment [13], -6.13% (active); in experiment [14] it was -37.7% (active); in [15], -15.6% (active); in experiment [16], 6.64% (active).
`CN(CSc1ccc(Cl)cc1)c1ccc(CSc2ccc(Cl)cc2)cc1`: the growth was 18% in experiment [1]; 93.3% in experiment [2]; 120% in [3]; 67.9% in experiment [18]; 108% in experiment [4]; 42.9% in experiment [5]. For the same molecule, the growth in [6] was 62.6%; in [7], 93.3%; in experiment [8], 91.7%; in experiment [9], 48.6%; in experiment [10], 51.4%; in experiment [11], 45.8%. The growth was 67.5% in [12]; 51.8% in experiment [13]; 58.1% in experiment [14]; 85.3% in experiment [15]; 46.1% in [16].
Regarding `O=P(O)(c1ccccc1)c1ccccc1I`, the growth in [17] was 88.8%; in [2], 98.2%; in experiment [3], 103%; in experiment [18] it was 102%; in [4] it was 86.8%; in experiment [5] it was 96.2%. For the same molecule, the growth in experiment [6] is 108%; in [7] it was 97%; in experiment [8], 98.8%; in experiment [9], 84.5%; in [10] it was 100%; in [11], 104%. Moreover, the growth in experiment [12] is 94.9%; in experiment [13], 96.6%; in experiment [14], 76.7%; in experiment [15] it was 107%; in experiment [16], 103%.
For the molecule `Cc1ccc2[nH]cc(-c3nc(-c4cn(C)c5ncccc45)cs3)c2c1`, the growth was 62.7% in experiment [1]; 85.8% in experiment [2]; 108% in [3]; 102% in experiment [4]; 108% in experiment [5]; 106% in [6]. The growth in experiment [7] is 99%; in experiment [8] it was 66.7%; in [9] it was 41.5%; in [10] it was 82.9%; in experiment [11], 79.3%; in experiment [12] it was 109%. For the same molecule, the growth was 55.1% in experiment [13], 74.9% in experiment [14], 88.8% in [15] and 77.9% in experiment [16].
`CCCCC(=O)OC1CCCCC1C` (stereo unspecified): the growth in experiment [17] is 95%; in experiment [2], 87%; in experiment [3] it was 90.9%; in [18] it was 104%; in [4] it was 89.4%; in experiment [5] it was 106%. Moreover, the growth is 107% in [6]; 97.6% in [7]; 96.7% in [8]; 95.2% in [9]; 85.2% in experiment [10]; 101% in [11]. Besides, the growth in experiment [12] was 105%; in [13], 103%; in experiment [14], 81%; in experiment [15], 111%; in [16], 99.2%.
In the case of `Cn1c(=O)c2c(nc(N3CCCC3)n2C)n(C)c1=O`, the growth was 100% in experiment [17]; 100% in [2]; 99.1% in experiment [18]; 103% in [4]; 98.5% in [5]; 110% in experiment [6]. In addition, the growth in experiment [7] is 105%; in [8], 103%; in experiment [9], 90.5%; in experiment [10] it was 97%; in [11], 107%; in experiment [12] it was 106%. In addition, the growth in experiment [13] was 99.1%; in experiment [14] it was 93.3%; in experiment [15] it was 108%; in [16] it was 101%.
For the molecule `CCCCCC1CCCCN1C(=O)OCC` (stereo unspecified), the growth was 103% in experiment [1]; 107% in experiment [2]; 94.7% in experiment [3]; 105% in [18]; 98.5% in experiment [4]; 104% in experiment [5]. Moreover, the growth in [6] was 109%; in experiment [7] it was 110%; in [8], 111%; in [9], 92.4%; in experiment [10] it was 98.1%; in experiment [11], 115%. Besides, the growth in [12] is 105%; in [13] it was 99.3%; in experiment [14], 93.6%; in [15], 94.4%; in experiment [16], 110%.
